Laboratory results reported in PubChem BioAssay AID1159580 (chemical genetic matrix, 2015).
Several values for one entry are separate records, joined by “and”; a condition that tells them apart may be missing. Equal entries are not always repeated. Screen size: about 5,500 compounds; about 2,000 (36%) were called active. Inconclusive results (about 18%) are left out. Cut-off read from the data, not from the text of the source: active = normalized growth mostly below about 0.91 (no sharp cut-off); inconclusive = no clear call, values can overlap the other calls; inactive = mostly above about 0.92. The list shows a part of the results.

Test: chemical genetic growth profiling, strain panel (AID 1159580);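 note: tested at 20 µM; growth read once vehicle control cultures reached saturation at 30 °C; 1 = growth at the plate median or of vehicle wells; lower values mean less growth of the strain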
Details: S. cerevisiae deletion strains, growth OD

Measured: normalized growth

NC(CO)C(=O)NNCc1ccc(O)c(O)c1O (configuration not stated)
inactive: locus YAL013W, strain DEP1, active compounds read low 0.941 | locus YAL021C, strain ccr4, active compounds read low 0.96 | locus YAL026C, strain drs2, active compounds read low 0.977 | locus YAL030W, strain snc1, active compounds read low 0.986 | locus YAL040C, strain CLN3, active compounds read low 0.967 | locus YBL061C, strain skt5, active compounds read low 0.999 | locus YBR009C, strain hhf1, active compounds read low 0.971 | locus YBR021W, strain FUR4, active compounds read low 1.02 | locus YBR023C, strain chs3, active compounds read low 0.984 | locus YBR171W, strain sec66, active compounds read low 0.996 | locus YBR229C, strain ROT2, active compounds read low 1.02 | locus YBR231C, strain swc5, active compounds read low 1 | locus YBR279W, strain paf1, active compounds read low 0.97 | locus YCL011C, strain gbp2, active compounds read low 0.946 | locus YCL016C, strain dcc1, active compounds read low 0.977 | locus YCL029C, strain bik1, active compounds read low 0.997 | locus YCL069W, strain vba3, active compounds read low 0.968 | locus YCR088W, strain abp1, active compounds read low 1 | locus YDL005C, strain med2, active compounds read low 1.01 | locus YDL035C, strain GPR1, active compounds read low 1.02 | locus YDL040C, strain nat1, active compounds read low 1.01 | locus YDL074C, strain BRE1, active compounds read low 0.98 | locus YDL101C, strain DUN1, active compounds read low 0.99 | locus YDL185W, strain tfp1, active compounds read low 1 | locus YDL192W, strain arf1, active compounds read low 0.998 | locus YDR001C, strain nth1, active compounds read low 0.982 | locus YDR069C, strain doa4, active compounds read low 0.966 | locus YDR101C, strain arx1, active compounds read low 0.971 | locus YDR137W, strain rgp1, active compounds read low 0.91 | locus YDR150W, strain NUM1, active compounds read low 1.03 | locus YDR159W, strain sac3, active compounds read low 1.02 | locus YDR162C, strain NBP2, active compounds read low 1.02 | locus YDR195W, strain ref2 1.03 | locus YDR297W, strain sur2, active compounds read low 0.994 | locus YDR318W, strain mcm21, active compounds read low 1 | locus YDR334W, strain swr1, active compounds read low 0.982 | locus YDR335W, strain msn5, active compounds read low 0.995 | locus YDR363W, strain ESC2, active compounds read low 0.968 | locus YDR388W, active compounds read low 0.99 | locus YDR392W, strain spt3, active compounds read low 1.03 | locus YDR502C, strain sam2, active compounds read low 0.988 | locus YEL003W, strain gim4, active compounds read low 0.981 | locus YEL037C, strain rad23, active compounds read low 0.98 | locus YEL061C, strain CIN8 (second series), active compounds read low 0.981 | locus YEL061C, strain CIN8, active compounds read low 1.01 | locus YER002W, strain NOP16, active compounds read low 1 | locus YER015W, strain faa2, active compounds read low 0.947 | locus YER016W, strain bim1, active compounds read low 0.994 | locus YER110C, active compounds read low 0.984 | locus YER111C, strain swi4, active compounds read low 0.966 | locus YER155C, strain BEM2 (second series), active compounds read low 1.08 | locus YER155C, strain BEM2, active compounds read low 1 | locus YER167W, strain BCK2, active compounds read low 1.02 | locus YFR010W, strain ubp6, active compounds read low 0.989 | locus YGL078C, strain dbp3, active compounds read low 0.993 | locus YGL086W, strain mad1, active compounds read low 0.993 | locus YGL167C, strain pmr1, active compounds read low 0.996 | locus YGL173C, strain kem1, active compounds read low 1.01 | locus YGL227W, strain vid30, active compounds read low 1.01 | locus YGL240W, strain doc1, active compounds read low 1.06 | locus YGL248W, strain PDE1, active compounds read low 1.01 | locus YGL253W, strain hxk2, active compounds read low 0.958 | locus YGR078C, strain PAC10, active compounds read low 0.995 | locus YGR135W, strain pre9, active compounds read low 0.994 | locus YGR252W, strain gcn5, active compounds read low 0.986 | locus YHR013C, strain ard1, active compounds read low 0.987 | locus YHR030C, strain SLT2, active compounds read low 1.02 and 1.05 | locus YHR079C, strain IRE1 (second series), active compounds read low 1 | locus YHR079C, strain IRE1, active compounds read low 1.06 | locus YHR094C, strain hxt1, active compounds read low 1.01 | locus YHR129C, strain ARP1, active compounds read low 1.01 | locus YHR142W, strain chs7, active compounds read low 0.964 | locus YHR200W, strain rpn10, active compounds read low 0.986 | locus YIL066C, strain RNR3, active compounds read low 1.03 | locus YIL073C, strain SPO22, active compounds read low 0.985 | locus YIL125W, strain kgd1, active compounds read low 0.995 | locus YIR030C, strain dcg1, active compounds read low 0.984 | locus YJL092W, strain hpr5, active compounds read low 0.996 | locus YJL095W, strain BCK1 (second series), active compounds read low 1 | locus YJL095W, strain BCK1, active compounds read low 1.01 and 1.05 | locus YJL115W, strain asf1, active compounds read low 1 | locus YJL129C, strain trk1, active compounds read low 1.06 | locus YJL134W, strain LCB3, active compounds read low 1.01 | locus YJL154C, strain vps35, active compounds read low 0.993 | locus YJL164C, strain tpk1, active compounds read low 0.953 | locus YJL166W, strain qcr8, active compounds read low 1.02 | locus YJL168C, strain set2, active compounds read low 1 | locus YJL187C, strain SWE1 (second series), active compounds read low 0.988 | locus YJL187C, strain SWE1, active compounds read low 0.983 | locus YJR043C, strain POL32, active compounds read low 1.02
active: locus YGR229C, strain SMI1, active compounds read low 0.775 | locus YHR027C, strain rpn1, active compounds read low 0.911
